Source: PubChem BioAssay AID748 (Sanford-Burnham Center for Chemical Genomics, 2007)
Hit rate of the full screen: of about 96,000 compounds, about 100 (0.1%) were called active.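 Rule for the calls: active = displacement above 50% at 20 µM plus a fluorescence interference ratio under 1.5; inactive = the rest.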 The full list was thinned out, with actives kept by preference. Results with a measured potency or affinity are listed apart.

molecular target: Bcl-2-like protein 10 (Homo sapiens) (UniProt Q9HD36); experiment: displacers of TR3 peptide from Bcl-B, primary screen, selectivity assay for Bfl-1 inhibitor project, biochemical, fluorescence polarization, FITC-TR3 peptide (AID 748); conditions: FP displacement of FITC-TR3 peptide from Bcl-B; at 20 µM; stronger effect = higher value;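 note: plate controls were wells without compound for no effect and wells lacking Bcl-B protein for full effect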

displacement, inactive:
Cc1cc(=O)oc2ccc(OCC(=O)N3CCC(C)CC3)cc12 -6.2%
Cc1cc(-c2csc(N)n2)c(C)n1CCC(C)C 1.9%
CC1(C)CC(=O)C2=C(C1)c1c(ccc3ccccc13)NC2c1ccco1 (centres undefined) -4.8%
c1ccc(-c2nn3c(Cn4nnc5ccccc54)nnc3s2)cc1 0%
Cc1ccc2c(c1C)NC(C)CC2C (centres undefined) -4.5%
CCOC(=O)c1c(COC(=O)c2ccco2)nc2ccccc2[n+]1[O-] -4.9%
CCc1nnc(SCC(=O)Nc2ccccc2)nc1CC -1.5%
O=C(c1coc(=O)c(Br)c1)N1CCCc2ccccc21 18%
CC1(CC(=O)O)SC(=O)NC1=O (centres undefined) -6%
Cc1c(N2C(=O)c3ccccc3C2=O)c(=O)n(-c2ccccc2)n1C 3.3%
C=CCN1C(=O)/C(=C2/Sc3ccccc3N2C)SC1=Nc1ccccc1C -13%
Clc1ccc(CN(Cc2ccccc2)C(c2cccs2)c2nnnn2C2CCCC2)cc1 (centres undefined) -9.7%
CC(C)c1cc(=O)oc2c3c4c(cc12)CCCN4CCC3 59.5%
Cn1cccc1-c1nc2ccc(NC(=O)c3ccc([N+](=O)[O-])cc3)cc2[nH]1 3.8%
Cc1cc(NC(=O)COC(=O)C2CCN(S(=O)(=O)c3ccc(Cl)cc3)CC2)no1 7.5%
CCCN=C(C)c1c(-c2ccccc2)[nH]n(-c2nc3ccccc3s2)c1=O -6.3%
Clc1ccc(CN2CCCCCCC2)cc1Cl -0.5%
Cc1cccc(C(=O)NNC2=C(C(=O)C(F)(F)F)CCC2)c1O 10.3%
COc1ccc(C(C)=O)c2c(O)cccc12 -7%
COC(=O)c1ccc(C2Nc3ccc(/C(C)=N/NC(=O)C(OC)c4ccccc4)cc3C3C=CCC32)cc1 (centres undefined) 5.4%
Cc1ccccc1C(=O)/C=C1/c2ccccc2CC(C)(C)N1C 4.3%
Cc1cc(C)c2c(=O)c3c(oc2c1)C(=O)N(CCO)C3c1cccc(O)c1 (centres undefined) 3.4%
O=C(CNC(=O)c1ccco1)NCC(=O)OCc1ccccc1Br -3.7%
Cc1cc(Cl)cc(Cl)c1OCC(=O)NCc1ccco1 -20.9%
CCOC(=O)N1CCC(NC(=O)C2CCCN(C(=O)N3CCOc4ccccc43)C2)CC1 (centres undefined) 3.1%
CC(C)Oc1ccc(C(=O)Nc2ccc(N3CCCC3)cc2)cc1 0%
O=C1c2sc3nc4ccccc4n3c2C(=O)N1c1ccccc1Cl 0.8%
CN1CCN(c2ccc(NC(=O)Cc3ccccc3)cc2)CC1 -5.5%
Cc1nc(=S)n(-c2ccccc2)[nH]1 -1.7%
COc1ccc(Nc2nc(N3CCCC3)c3ccccc3n2)cc1 12.9%
Cc1cc(C)n(C(=O)CCN2C(=O)c3ccccc3C2=O)n1 -3.1%
C/C(Cl)=C/Cn1c(=O)c2c(nc(Br)n2Cc2ccccc2)n(C)c1=O 4.3%
COc1ccc(S(=O)(=O)Cc2ccc(C(=O)N3CCc4ccccc4C3)o2)cc1 9.8%
O=C1C(C2=NC(C(=O)O)C3C(=O)N(c4ccccc4)C(=O)C23)=C(O)c2ccccc21 (centres undefined) -7%
CCCn1c(SCC(=O)NCCc2ccc(OC)c(OC)c2)nc2c1c(=O)n(C)c(=O)n2C -14.2%
O=C(O)CCCNc1cc(N2CCC3(CC2)OCCO3)c2noc3c2c1C(=O)c1ccccc1-3 33.8%
C=CCn1c(SCC(=O)NC2CCCC2)nc2scc(-c3ccco3)c2c1=O 29.6%
COc1ccc(C2Nc3ccccc3C(=O)N2c2ccc(C)cc2)cc1Cn1nc(C)c([N+](=O)[O-])c1C (centres undefined) 8.3%
Cc1ccc2oc(-c3cccc(NC(=O)c4ccc(Br)o4)c3)nc2c1 -23.6%
COc1cccc(NC(=O)C(NC2CCCC2)c2ccccc2)c1 (centres undefined) 2.1%
CCOC(=O)CNC(=O)c1c2c(nc3ccccc13)CCCC2 7.2%
COc1ccc(CC(=O)OCC(=O)Nc2ncc(Cl)cc2Cl)cc1 41.3%
O=C(COC(=O)c1ccccc1)NCc1ccco1 40.9%
O=C(COC(=O)C12CC3CC(CC(C3)C1)C2)Nc1ncc(Cl)cc1Cl 31.8%
O=C(CCc1nc2ccccc2s1)OCC(=O)N1CCN(C(=O)c2ccco2)CC1 -8%
Cc1ccc(S(=O)(=O)NC(=O)c2cc(C)n(CCCN3CCOCC3)c2C)cc1 8.5%
Cn1nnnc1SCCNCc1ccccc1F 1.2%
CCC(=O)c1cc(-c2nc3ccccc3n2C)n(C)c1 3.7%
COCCn1c(SCC(=O)Nc2ccc(Cl)cn2)nc2ccccc21 -17%
CCCCCCNc1nc(NCc2ccco2)nc(OCC)n1 -31.5%
O=C(Nc1ccccc1C(=O)N1CCOCC1)c1noc2c1CCCC2 -1.4%
O=C(O)c1cc(-c2ccc(/C=N/Nc3ccc(Cl)cc3)o2)ccc1Cl -20.9%
c1ccc2cc(CN3CCOCC3)ccc2c1 -1.4%
O=c1c2cc(N3CCOCC3)ccc2[nH]c(=S)n1CCCN1CCCC1 13.1%
CC1(C)OC(=O)C(=CNc2ccccc2F)C(=O)O1 5.4%
Cc1ccc(S(=O)(=O)Cc2ccc(C(=O)N3CCCCCC3)o2)cc1 21.6%
CCOC(=O)c1nn(-c2ccccc2)c(=O)c2c(N)scc12 -1.6%
COC(=O)c1ccccc1NC(=O)c1noc2c1CC(C(C)(C)C)CC2 (centres undefined) -0.1%
O=c1c2cc(N3CCOCC3)ccc2[nH]c(=S)n1CCCN1CCCCC1 10.5%
CCS(=O)(=O)N1Cc2ccccc2CC1C(=O)N1CCN(c2ccccc2)CC1 (centres undefined) 27%
CC(=O)Nc1ccc(NC(=O)C(C)n2nc([N+](=O)[O-])c(Br)c2C)cc1 (centres undefined) -5.9%
CC(CC(=O)N1CCc2ccccc21)c1ccccc1 (centres undefined) 6.2%
COc1ccc(Cl)cc1N1C(=O)[C@@H]2C(c3cccc(OC)c3OC)=NO[C@@H]2C1=O 8.5%
Cc1ccccc1C(=O)c1cccn1CC(=O)NCc1ccc2c(c1)OCO2 -0.3%
COC(=O)Nc1c(C)nn(Cc2ccccc2C)c1C -0.7%
Cc1ccc(NC(=O)CSc2nnc(-c3ccc(S(=O)(=O)N4CCOCC4)cc3)n2C)cc1 0.6%
CC(C)Nc1nnc(SCC(=O)Nc2ccc(F)cc2)s1 1.5%
CCOC(=O)Cn1c(=O)oc2cc(S(=O)(=O)N3CCC(N4CCCCC4)CC3)ccc21 10%
Oc1ccc(-c2cn3c(n2)SCC3)cc1 -4.3%
CCOC(=O)c1cnc(-n2nc(C)cc2C)nc1Nc1ccc(OC)cc1 0.6%
COc1ccccc1N1CCN(C(=O)c2ccc(Br)s2)CC1 -4.4%
COc1ccc(-c2noc(CSc3nnc(Cc4ccccc4)n3-c3cccc(C)c3)n2)cc1OC -7.5%
O=C(NCc1ccccc1)c1ccc2nc(-c3ccco3)c(-c3ccco3)nc2c1 29.5%
Cc1ccc(Cl)cc1N1CCN(C(=O)c2cn(C)c(=O)c3c2c2ccccc2n3C)CC1 -4.3%
Brc1ccc(-c2cn3c(n2)CCc2ccc4cccnc4c2-3)cc1 1%
COc1ccc(N2Cc3cccc(C(=O)N4CCN(C(=O)c5ccco5)CC4)c3C2=O)cc1 36.1%
Cc1ccc(SC(CC(=O)c2ccc(C)cc2)C(=O)O)cc1 (centres undefined) -5%
O=C(CNC(=O)c1ccco1)OCc1cccc(Cl)c1 -8.6%
CCn1c(SCC(=O)Nc2ccc(S(N)(=O)=O)cc2)nnc1-c1ccccc1OC -8.3%
O=C(NCN1CCN(c2ccccc2F)CC1)c1cccnc1 -3.4%
COC(=O)c1ccc(N2CCC(C)CC2)c(N)c1 -13.4%
O=C(CN1CCCCC1)Nc1cccc(-n2cnnn2)c1 5.6%
O=C(CN1C(=O)C2CC=CCC2C1=O)Nc1nc2ccccc2[nH]1 (centres undefined) 7.6%
Cc1ccc(-c2cc(C(F)(F)F)n3nc(C(=O)Nc4c(C)n(C)n(-c5ccccc5)c4=O)cc3n2)cc1 -12.8%
Nc1cc(C(=O)O)ccc1N1CCCCCC1 7%
CC1CCCN(c2oc(-c3cccc4ccccc34)nc2C#N)C1 (centres undefined) 6.4%
Clc1ccc(-c2nc3ccccc3n2OCc2ccccc2)cc1 -9%
O=C(Nc1ccc(F)cc1F)c1cc2ncc(Br)cn2n1 -2.9%
CCOC(=O)c1ccc(NC(=O)C(C)N2C(=O)c3ccccc3C2=O)cc1 (centres undefined) 14.6%
COc1ccc(Cn2c(C)ccc2C)cc1 -31.6%
CCn1nc(C)c(NC(=O)CCSc2nc(-c3ccco3)cc(C(F)(F)F)n2)c1C -7%
C=CCn1c(=O)c2ccccc2n2c(SCc3cc(=O)n4ccsc4n3)nnc12 6.2%
CCN(CC)c1ccc(C(=O)OCc2cc(=O)oc3cc(O)ccc23)cc1 0%
CC(C(=O)OCC(=O)Nc1ncc(Cl)cc1Cl)N1C(=O)c2ccccc2C1=O (centres undefined) 21.3%
c1ccc(Sc2cnc3ccccc3n2)cc1 -0.3%
O=S(=O)(c1ccccc1)N1CCSC1c1ccco1 (centres undefined) -4.6%
CCN(CC)CCC(=O)NC(C)(C)Cc1ccc(O)cc1 -7.8%
Cc1ccc(NC(=O)c2nc[nH]c2C(=O)Nc2ccc(C)cc2)cc1 4%
CC(C)(C)c1nnc2sc(SCCN3C(=O)c4ccccc4C3=O)nn2c1=O 2.7%
